Test [1] has as its target Cytochrome P450 2D6 (Homo sapiens) (UniProt P10635). Nature of the test: Cytochrome P450 Family 2 Subfamily D Member 6 (CYP2D6) small molecule antagonists: luciferase reporter qHTS assay (AID 1671196). Also: nearly all actives have a fitted effect of over 50% in size. Particulars: P450-Glo CYP2D6 enzyme assay, luciferin luminescence, 1 h; series mostly up to 115 µM. The method in brief: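 P450-Glo format: CYP2D6 converts a proluciferin substrate to luciferin in an NADPH-driven reaction lasting 1 h at room temperature. Light output, proportional to CYP2D6 activity, reflects interference by test chemicals.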
On the technique in general: In a reporter assay the amount or activity of a reporter protein is the signal.

Test [2] deals with Cytochrome P450 2C19 (Homo sapiens) (UniProt P33261). Nature of the test: Cytochrome P450 Family 2 Subfamily C Member 19 (CYP2C19) small molecule antagonists: luciferase reporter qHTS assay (AID 1671197). Also: nearly all actives have a fitted effect of over 65% in size. The settings on record: P450-Glo CYP2C19 enzyme, luciferin luminescence, 1 h; series mostly up to 52.9 µM. Put shortly:
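Quantitative high-throughput screen of the Tox21 library using CYP2C19 with proluciferin substrate. Reaction: NADPH regeneration, 37C, 1 h, after 10 min compound preincubation at room temperature. Readout: luminescence.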

In test [3] the target is Voltage-gated inwardly rectifying potassium channel KCNH2 (Homo sapiens) (UniProt Q12809). Nature of the test: Human Ether-a-go-go-Related Gene (hERG) channel small molecule antagonists: fluorescence cell-based qHTS assay (AID 1671200). Also: nearly all actives have a fitted effect of over 50% in size. The settings on record: hERG-U2OS cells, FluxOR thallium flux fluorescence; series mostly up to 76.8 µM. Put shortly:
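Channel function was assessed by thallium flux. Cells seeded the previous day and kept at 37 C took up FluxOR II dye over 1 h in the dark at room temperature, then sat another 10 min before stimulation.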
(In general: hERG is a cardiac potassium channel; its block is linked to QT prolongation.)

For test [4], the target named is Cytochrome P450 3A4 (Homo sapiens) (UniProt P08684). As to the kind of experiment: Cytochrome P450 Family 3 Subfamily A Member 4 (CYP3A4) small molecule antagonists: luciferase reporter qHTS assay (AID 1671201). Also: nearly all actives have a fitted effect of over 50% in size. The settings on record: P450-Glo CYP3A4 enzyme, luciferin luminescence, 1 h; series mostly up to 115 µM. The method in brief: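 Compounds in DMSO were pin-transferred onto CYP3A4 enzyme-substrate mix and held 10 min at room temperature. NADPH regenerating solution started the reaction for 1 h; luciferin detection reagent stopped it, and luminescence was read after 20 min.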

In test [5] the target is Cytochrome P450 2C9 (Homo sapiens) (UniProt P11712). As to the kind of experiment: Cytochrome P450 Family 2 Subfamily C Member 9 (CYP2C9) small molecule antagonists: luciferase reporter qHTS assay (AID 1671198). Also: nearly all actives have a fitted effect of over 50% in size. Particulars: P450-Glo CYP2C9 enzyme assay, luciferin luminescence; series mostly up to 115 µM. Put shortly:
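CYP2C9 activity was measured with a P450-Glo proluciferin substrate. Enzyme–substrate mix was held with compound for 10 min at room temperature, then NADPH regeneration solution was added for 1 h at 37C. Luciferin product was read as luminescence.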

Test [6] addresses Cytochrome P450 1A2 (Homo sapiens) (UniProt P05177). Nature of the test: Cytochrome P450 Family 1 Subfamily A Member 2 (CYP1A2) small molecule antagonists: luciferase reporter qHTS assay (AID 1671199). Also: nearly all actives have a fitted effect of over 50% in size. The settings on record: P450-Glo CYP1A2 enzyme, luciferin luminescence, 1 h; series mostly up to 53 µM. Put shortly:
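Inhibition of CYP1A2 conversion of proluciferin to luciferin, detected by luminescence. Reaction run 1 h at room temperature with NADPH regeneration after brief compound preincubation.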

Records with an inconclusive call do not appear. Calls of active or inactive are those of the source. Calls follow the shape of the dose curve; as a rule, active = well fitted curve in the direction sought with a large enough effect in the repeat runs; inconclusive = weak or mixed curves; inactive = no such curve, though single readings can be large; an effect the other way counts as inactive or inconclusive.
Potency is read from the fitted curve at half-maximal effect.

Chain of Voltage-gated inwardly rectifying potassium channel KCNH2 (Homo sapiens) (Q12809 whole entry, looked up): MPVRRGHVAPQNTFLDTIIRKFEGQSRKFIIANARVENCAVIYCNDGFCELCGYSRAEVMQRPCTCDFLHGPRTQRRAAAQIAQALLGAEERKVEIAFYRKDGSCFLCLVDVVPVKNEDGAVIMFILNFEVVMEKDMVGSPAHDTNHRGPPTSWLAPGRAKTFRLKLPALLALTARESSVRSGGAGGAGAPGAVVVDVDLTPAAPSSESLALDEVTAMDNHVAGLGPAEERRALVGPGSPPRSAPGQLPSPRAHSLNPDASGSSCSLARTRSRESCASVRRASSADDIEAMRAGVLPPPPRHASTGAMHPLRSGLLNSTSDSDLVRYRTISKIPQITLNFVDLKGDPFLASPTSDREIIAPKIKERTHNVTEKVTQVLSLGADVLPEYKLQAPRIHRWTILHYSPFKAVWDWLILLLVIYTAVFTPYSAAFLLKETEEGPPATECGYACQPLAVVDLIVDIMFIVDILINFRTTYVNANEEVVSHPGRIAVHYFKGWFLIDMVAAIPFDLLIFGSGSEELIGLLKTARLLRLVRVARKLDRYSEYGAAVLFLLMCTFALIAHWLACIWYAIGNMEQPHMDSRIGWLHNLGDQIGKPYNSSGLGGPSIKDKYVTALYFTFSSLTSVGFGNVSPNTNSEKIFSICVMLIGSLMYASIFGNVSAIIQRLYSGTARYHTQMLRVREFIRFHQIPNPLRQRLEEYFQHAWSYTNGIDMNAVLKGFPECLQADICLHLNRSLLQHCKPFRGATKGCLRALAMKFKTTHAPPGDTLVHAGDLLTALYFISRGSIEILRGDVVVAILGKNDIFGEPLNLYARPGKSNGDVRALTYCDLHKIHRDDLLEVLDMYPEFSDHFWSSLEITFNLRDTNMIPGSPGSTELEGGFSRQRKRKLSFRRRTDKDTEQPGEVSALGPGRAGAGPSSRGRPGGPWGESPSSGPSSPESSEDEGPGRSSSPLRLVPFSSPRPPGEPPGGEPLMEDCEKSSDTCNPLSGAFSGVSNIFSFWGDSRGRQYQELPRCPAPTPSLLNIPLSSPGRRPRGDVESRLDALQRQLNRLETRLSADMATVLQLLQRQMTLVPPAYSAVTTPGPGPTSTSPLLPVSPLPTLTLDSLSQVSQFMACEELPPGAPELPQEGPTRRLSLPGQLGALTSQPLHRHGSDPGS
Chain of Cytochrome P450 3A4 (Homo sapiens) (P08684 whole entry, looked up): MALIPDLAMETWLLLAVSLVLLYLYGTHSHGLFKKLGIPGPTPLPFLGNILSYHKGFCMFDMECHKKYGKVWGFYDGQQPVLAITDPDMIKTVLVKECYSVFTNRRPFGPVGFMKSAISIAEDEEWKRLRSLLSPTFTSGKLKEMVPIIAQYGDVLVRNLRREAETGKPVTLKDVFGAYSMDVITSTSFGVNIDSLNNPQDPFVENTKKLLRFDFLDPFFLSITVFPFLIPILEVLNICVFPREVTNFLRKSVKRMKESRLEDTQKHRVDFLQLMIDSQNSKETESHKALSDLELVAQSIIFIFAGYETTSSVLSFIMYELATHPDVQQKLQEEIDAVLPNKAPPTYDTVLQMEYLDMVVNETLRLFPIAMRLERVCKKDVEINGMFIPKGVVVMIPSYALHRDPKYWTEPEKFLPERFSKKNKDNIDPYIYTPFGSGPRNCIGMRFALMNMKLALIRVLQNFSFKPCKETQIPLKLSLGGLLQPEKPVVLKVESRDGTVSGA
Chain of Cytochrome P450 2C19 (Homo sapiens) (P33261 whole entry, looked up): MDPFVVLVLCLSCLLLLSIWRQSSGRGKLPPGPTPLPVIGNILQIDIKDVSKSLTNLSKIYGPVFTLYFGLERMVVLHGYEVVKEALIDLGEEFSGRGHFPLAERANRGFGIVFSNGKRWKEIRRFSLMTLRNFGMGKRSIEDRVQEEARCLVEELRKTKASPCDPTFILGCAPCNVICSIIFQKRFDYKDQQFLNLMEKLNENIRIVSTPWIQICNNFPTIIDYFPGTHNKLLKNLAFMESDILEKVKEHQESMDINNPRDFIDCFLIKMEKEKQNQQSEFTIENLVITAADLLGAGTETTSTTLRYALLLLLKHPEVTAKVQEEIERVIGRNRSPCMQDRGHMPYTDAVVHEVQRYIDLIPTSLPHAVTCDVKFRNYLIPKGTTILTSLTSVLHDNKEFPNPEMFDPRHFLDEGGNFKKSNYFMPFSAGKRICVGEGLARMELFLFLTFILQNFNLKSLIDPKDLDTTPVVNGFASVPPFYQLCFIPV
Chain of Cytochrome P450 1A2 (Homo sapiens) (P05177 whole entry, looked up): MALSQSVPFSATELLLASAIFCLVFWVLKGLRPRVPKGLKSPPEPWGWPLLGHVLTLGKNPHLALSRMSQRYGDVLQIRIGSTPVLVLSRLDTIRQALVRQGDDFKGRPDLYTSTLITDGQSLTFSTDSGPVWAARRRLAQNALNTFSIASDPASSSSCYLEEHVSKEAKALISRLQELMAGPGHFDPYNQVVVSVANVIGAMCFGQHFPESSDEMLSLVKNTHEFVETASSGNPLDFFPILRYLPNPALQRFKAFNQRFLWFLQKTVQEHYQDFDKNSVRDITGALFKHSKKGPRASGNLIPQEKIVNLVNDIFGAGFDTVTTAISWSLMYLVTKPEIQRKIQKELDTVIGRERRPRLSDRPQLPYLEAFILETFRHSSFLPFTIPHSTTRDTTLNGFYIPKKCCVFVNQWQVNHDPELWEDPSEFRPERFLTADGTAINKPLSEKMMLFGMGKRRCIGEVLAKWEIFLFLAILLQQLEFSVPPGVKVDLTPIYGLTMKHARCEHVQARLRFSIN
Chain of Cytochrome P450 2C9 (Homo sapiens) (P11712 whole entry, looked up): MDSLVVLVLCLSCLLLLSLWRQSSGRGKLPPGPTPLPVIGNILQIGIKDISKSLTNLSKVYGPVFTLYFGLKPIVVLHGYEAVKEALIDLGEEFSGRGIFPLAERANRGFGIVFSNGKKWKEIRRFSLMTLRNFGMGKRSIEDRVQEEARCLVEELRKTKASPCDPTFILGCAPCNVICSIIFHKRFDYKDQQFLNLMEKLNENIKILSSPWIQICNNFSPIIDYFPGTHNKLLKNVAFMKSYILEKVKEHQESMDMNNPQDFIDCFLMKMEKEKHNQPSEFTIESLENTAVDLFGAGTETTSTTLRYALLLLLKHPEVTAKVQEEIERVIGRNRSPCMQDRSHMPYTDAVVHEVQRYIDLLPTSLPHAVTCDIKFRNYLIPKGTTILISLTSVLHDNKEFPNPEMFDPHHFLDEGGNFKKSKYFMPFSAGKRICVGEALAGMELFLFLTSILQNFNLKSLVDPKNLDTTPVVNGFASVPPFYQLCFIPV
Chain of Cytochrome P450 2D6 (Homo sapiens) (P10635 whole entry, looked up): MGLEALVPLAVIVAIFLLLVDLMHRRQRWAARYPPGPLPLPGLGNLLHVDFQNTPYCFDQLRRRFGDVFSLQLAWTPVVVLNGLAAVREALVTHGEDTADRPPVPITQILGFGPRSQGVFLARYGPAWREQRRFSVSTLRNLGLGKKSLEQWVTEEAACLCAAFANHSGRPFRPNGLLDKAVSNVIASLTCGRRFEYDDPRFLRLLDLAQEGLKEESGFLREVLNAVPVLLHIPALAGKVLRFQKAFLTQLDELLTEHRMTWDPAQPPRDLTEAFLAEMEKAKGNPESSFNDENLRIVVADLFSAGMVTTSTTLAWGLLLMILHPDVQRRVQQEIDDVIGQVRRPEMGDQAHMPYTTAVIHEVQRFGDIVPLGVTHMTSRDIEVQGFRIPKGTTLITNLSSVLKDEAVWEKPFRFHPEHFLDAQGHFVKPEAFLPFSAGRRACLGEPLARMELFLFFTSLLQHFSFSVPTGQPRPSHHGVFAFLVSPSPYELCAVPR

As for `CC[N+](CC)(CCNC(=O)C(=O)NCC[N+](CC)(CC)Cc1ccccc1Cl)Cc1ccccc1Cl`, in test [1], the Potency is 15.5 µM (active). Further, the Potency result in test [2], in test [3] and in test [4] was “inactive” each time.
In the case of `CCCCN1CCCC1C(=O)Nc1c(C)cc(C)cc1C` (stereo not drawn), the Potency in test [1] is 3.09 µM (active). Besides, the Potency result in test [5] and in test [6] was “inactive” each time.
As for `CC(=O)Oc1ccc([N+](=O)[O-])cc1CCl`, the Potency result in test [1], in test [2], in test [6] and in test [4] was “inactive” throughout.
`O=C(OC(=O)c1ccccc1)c1ccccc1`: the Potency result in test [1], in test [2], in test [3] and in test [4] was “inactive” each time.
For `Cc1cc(C)cc(N)c1`, the Potency is 5.09 µM (active) in test [1], 7.19 µM (active) in test [2], 36 µM (active) in test [6] and 3.21 µM (active) in test [4]. Also, the Potency entry in test [3] is “inactive”.
As for `NNC(=O)CP(=O)(c1ccccc1)c1ccccc1`, the Potency entry in test [1] and in test [6] was “inactive” each time.
With `CC(=O)c1ccc([N+](=O)[O-])cc1`, the Potency in test [2] is 63.4 µM (active); in test [6], 40 µM (active). Further, the Potency result in test [5], in test [3] and in test [4] was “inactive” each time.
As to `c1csc(SSc2cccs2)c1`, the Potency in test [2] was 5.03 µM (active); in test [5], 5.03 µM (active); in test [6], 31.7 µM (active). In addition, the Potency result in test [3] and in test [4] was “inactive” throughout.
Take `CC(CCC(=O)O)C(=O)O` (stereo not drawn): in test [1], the Potency is 63.4 µM (active). Also, the Potency result in test [3] and in test [4] was “inactive” throughout.
In the case of `Cc1ccc2c(Br)cc(Br)c(O)c2n1`, the Potency result in test [1], in test [3] and in test [4] was “inactive” in each case. Besides, the Potency in test [6] was 36.3 µM (active).
`CCC(C)COC(C)=O` (stereo not drawn): the Potency result in test [1], in test [6], in test [3] and in test [4] was “inactive” in each case.
In the case of `CC(=O)Nc1ccc(C)cc1C`, the Potency entry in test [1], in test [5], in test [6], in test [3] and in test [4] was “inactive” each time.
Consider `CCn1cc(C(=O)O)c(=O)c2cc(F)c(N3CCNCC3)cc21`, for which the Potency result in test [1], in test [5], in test [6] and in test [4] was “inactive” each time.
Consider `CCC1(CO)COCOC1`, for which the Potency result in test [1], in test [5] and in test [4] was “inactive” throughout.
Consider `C/C=C(/C(=C/C)c1ccc(O)cc1)c1ccc(O)cc1`, for which the Potency entry in test [1] and in test [6] was “inactive” in each case.
On to `CCC=CC#N`, for which the Potency entry in test [1], in test [5], in test [3] and in test [4] was “inactive” in each case.
As for `CO[C@]1(NC(=O)CSC(F)F)C(=O)N2C(C(=O)O)=C(CSc3nnnn3CCO)CO[C@H]21`, the Potency entry in test [2], in test [5], in test [6], in test [3] and in test [4] was “inactive” throughout.
With `FC(F)(F)c1ccccc1Cl`, the Potency in test [1] is 46 µM (active). Besides, the Potency entry in test [5], in test [6], in test [3] and in test [4] was “inactive” throughout.
On to `CN1C(=O)N(c2ccccc2Br)Cc2cnc(Nc3ccc4c(c3)OCC(CO)O4)nc21` (stereo not drawn), for which the Potency was 7.1 µM (active) in test [2], 11.2 µM (active) in test [5], 28.3 µM (active) in test [6] and 43.6 µM (active) in test [3]. Also, the Potency result in test [4] was “inactive”.
Regarding `CC(C)COCC(CN(Cc1ccccc1)c1ccccc1)N1CCCC1` (stereo not drawn), in test [1], the Potency was 0.0692 µM (active). The Potency entry in test [6] was “inactive”.
With `CC=C(Cl)Cl`, the Potency entry in test [1], in test [5], in test [6], in test [3] and in test [4] was “inactive” each time.
On to `CC(=O)OCC[N+](C)(C)C`, for which the Potency result in test [1], in test [5] and in test [4] was “inactive” in each case. The Potency in test [6] was 24.5 µM (active).
`Oc1cc2c(cc1O)[C@H]1c3ccc(O)c(O)c3OC[C@@]1(O)C2`: the Potency in test [1] is 36 µM (active); in test [5] it was 32.1 µM (active); in test [6] it was 36 µM (active). Also, the Potency result in test [3] was “inactive”.
For `C=C(C)C(=O)OCCCCCCCCCCCCC`, the Potency result in test [1], in test [5] and in test [6] was “inactive” in each case. Moreover, the Potency in test [4] was 55.7 µM (active).
As to `CN1C(=O)c2ccccc2C1=O`, the figures for the Potency in test [2], in test [5] and in test [6] were 79.6 µM (active), 10 µM (active) and 24.5 µM (active), respectively. Moreover, the Potency entry in test [3] and in test [4] was “inactive” throughout.
With `O=C1CCCCCCCCCCOCCCCO1`, the Potency entry in test [1] is “inactive”. Also, the values for the Potency in test [6] and in test [4] were 35.6 µM (active) and 39.9 µM (active), respectively.
With `CCCCCC[C@@H](O)C/C=C\CCCCCCCC(=O)O`, the Potency result in test [1], in test [6], in test [3] and in test [4] was “inactive” in each case.
`CC(C)=CCC/C(C)=C/CC/C(C)=C/C(=O)OCC(=O)[C@@]1(O)CC[C@H]2[C@@H]3CCC4=CC(=O)C=C[C@]4(C)[C@H]3[C@@H](O)C[C@@]21C`: the Potency in test [2] was 7.76 µM (active); in test [5], 3.89 µM (active). For the same compound, the Potency result in test [6] and in test [3] was “inactive” in each case.
As for `Nc1nnc(-c2ccc([N+](=O)[O-])o2)o1`, the Potency in test [1] and in test [6] was 39.9 µM (active) in each case. In addition, the Potency entry in test [3] and in test [4] was “inactive” each time.
In the case of `O=c1[nH]ncc2ccccc12`, the Potency entry in test [1], in test [5], in test [6], in test [3] and in test [4] was “inactive” in each case.
Consider `CO/N=C(/C(=O)N[C@@H]1C(=O)N2C(C(=O)O)=C(COC(N)=O)CS[C@H]12)c1ccco1`, for which the Potency entry in test [1], in test [6] and in test [3] was “inactive” in each case.
For the compound `O=C1Cc2cc(Cl)ccc2N1`, the Potency entry in test [1], in test [3] and in test [4] was “inactive” in each case. Also, the Potency in test [5] was 17.4 µM (active); in test [6], 11 µM (active).
As for `CCCCOc1ccc(OCCCN2CCOCC2)cc1`, in test [1], the Potency is 27.5 µM (active). Moreover, the Potency result in test [6] and in test [4] was “inactive” in each case.
As for `Cc1ccccc1S`, the Potency is 28.5 µM (active) in test [1], 45.2 µM (active) in test [5] and 50.7 µM (active) in test [6]. The Potency entry in test [3] and in test [4] was “inactive” in each case.
Consider `Cc1ccc(Cl)c(Nc2ccccc2C(=O)O)c1Cl`, for which the Potency result in test [1], in test [6], in test [3] and in test [4] was “inactive” each time. Also, in test [5], the Potency was 17.4 µM (active).
`COc1ccccc1N1CCN(CC(O)COc2cccc3ccccc23)CC1` (stereo not drawn): in test [1], the Potency was 1.55 µM (active). For the same compound, in test [4], the Potency result was “inactive”.
Take `C=CC(=O)OCC1CC2CC1C1CCC(COC(=O)C=C)C21` (stereo not drawn): the results for the Potency in test [2], in test [5] and in test [6] were 5.03 µM (active), 17.8 µM (active) and 35.6 µM (active), respectively.
Consider `Nc1ncnc2c1ncn2[C@H]1CC[C@@H](CO)O1`, for which the Potency result in test [1], in test [5], in test [3] and in test [4] was “inactive” in each case.
In the case of `CN1CCCC(n2nc(Cc3ccc(Cl)cc3)c3ccccc3c2=O)CC1` (stereo not drawn), the Potency in test [1] is 1.1 µM (active). Further, the Potency entry in test [6] is “inactive”.
As to `O=C=Nc1cccc(C(F)(F)F)c1`, the Potency result in test [1], in test [5], in test [6], in test [3] and in test [4] was “inactive” in each case.
Regarding `CCN(CC)CCNC(=O)COc1ccc(OC)cc1`, in test [1], the Potency is 13.8 µM (active). For the same compound, the Potency entry in test [5], in test [6], in test [3] and in test [4] was “inactive” each time.
For `CCCCCCCCCCC(=O)O`, the Potency entry in test [1], in test [6], in test [3] and in test [4] was “inactive” each time.
`CCOC(C)=O`: the Potency result in test [1], in test [5], in test [6] and in test [4] was “inactive” in each case.
As to `CCOc1ccc(Cc2nccc3cc(OCC)c(OCC)cc23)cc1OCC`, the Potency in test [2] is 7.76 µM (active); in test [5], 4.9 µM (active). The Potency result in test [6] was “inactive”.
